Laboratory results reported in PubChem BioAssay (NCI).
Compounds without any hit were thinned out: in the full panel of roughly 83,000, 20% have a hit.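 Single-concentration screen, 48 h exposure, 96-well plates. Endpoint: percent growth. Below 10 = active.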 Calls of active or inactive are those of the source.

test system: MDA-MB-468 breast; assay: NCI-60 one-dose screen, 48 h (100 = growth as untreated, 0 = no growth, -100 = all killed); details: 10 µM unless noted

Q: Which growth does the source give for `NC(=O)c1cnc(Nc2cccc(N)c2)nc1NCCCNC(=O)C1CCC1` here?
A: 52.9% (inactive)

Q: With `CCCCN(CCCC)CCC(O)c1cc2ccc(C(F)(F)F)cc2c2cc(C(F)(F)F)ccc12` (configuration not stated) as the compound, how does the growth read?
A: 39.6% (inactive)

Q: With `COc1cccc(/C(C)=N/NC(=O)CSc2nc3ccccc3c(=O)n2CCc2ccc(S(N)(=O)=O)cc2)c1` as the compound, how does the growth read?
A: 35.3% (inactive)

Q: For `Cc1ccc(-c2nnc(COc3ccc(-c4nnc(N)s4)cc3)o2)cc1`, which growth is on record?
A: 72.7% (inactive)

Q: For `Nc1cc2nc3ccccc3sc-2cc1=O`, which growth is on record?
A: 72.9% (inactive)

Q: Which growth does the source give for `COc1cc(/C=C/C(=O)c2c(C)nc3ccccc3c2/C=C/c2ccccc2)cc(OC)c1OC` here?
A: 7.7% (active)

Q: Which growth does the source give for `COC(=O)[C@H](C)NC(=O)[C@@H](OC)[C@@H]1Cc2cc3cc(OC4CC(OC5CC(O)C(O)C(C)O5)C(O)C(C)O4)c(C)c(O)c3c(O)c2C(=O)[C@H]1OC1CC(OC2CC(OC3CC(C)(O)C(O)C(C)O3)C(O)C(C)O2)C(O)C(C)O1` (some centres not stated) here?
A: -36.2% (active)

Q: For `COc1ccc(Cn2cc(COc3cc(/C=C/C(=O)c4cc(OC)c(OC)c(OC)c4)ccc3OC)nn2)cc1`, which growth is on record?
A: 49% (inactive)

Q: `O=C(Cn1c2ccccc2c2ccncc21)N/N=C\c1ccc2ccccc2c1` was tested. Which growth did it give?
A: 19.7% (inactive)

Q: With `CCCCCCNC(=O)Oc1ccc(/C(=C(/C)Cc2ccc(OC)cc2)c2ccc(OCCN3CCCCC3)cc2)cc1` as the compound, how does the growth read?
A: 88.6% (inactive)

Q: For `CCOc1ccc(Br)cc1/C=N\N=C\c1cc(Br)ccc1OCC`, which growth is on record?
A: 128% (inactive)

Q: `Cc1cccc2c1NC(=O)[C@@]21[C@H](C(=O)c2ccccc2)[C@]2(C(=O)Nc3ccccc32)[C@H]2CCCN21` was tested. Which growth did it give?
A: 22.2% [100 µM] (inactive)
